Laboratory results: PubChem BioAssay AID1159580 (chemical genetic matrix, 2015)
Out of some 5,500 compounds screened, about 2,000 (36%) were called active. Inconclusive results (about 18%) are left out. No stated cut-off is given here; in the data, active means normalized growth mostly below about 0.91 (no sharp cut-off); inconclusive means no clear call, values can overlap the other calls; inactive means mostly above about 0.92. The list shows a part of the results.

Test: chemical genetic growth profiling, strain panel (AID 1159580);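 further: tested at 20 µM; growth read once vehicle control cultures reached saturation at 30 °C; 1 = growth at the plate median or of vehicle wells; lower values mean less growth of the strain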
Conditions: growth OD
[1] = S. cerevisiae deletion strains, locus YBR229C, strain ROT2, hits give low values
[2] = S. cerevisiae deletion strains, locus YDL101C, strain DUN1, hits give low values
[3] = S. cerevisiae deletion strains, locus YGR078C, strain PAC10, hits give low values
[4] = S. cerevisiae deletion strains, locus YJR075W, strain HOC1, hits give low values
[5] = S. cerevisiae deletion strains, locus YKL190W, strain CNB1, hits give low values
[6] = S. cerevisiae deletion strains, locus YLR039C, strain RIC1, hits give low values
[7] = S. cerevisiae deletion strains, locus YLR262C, strain YPT6, hits give low values
[8] = S. cerevisiae deletion strains, locus YMR307W, strain GAS1, hits give low values
[9] = S. cerevisiae deletion strains, locus YAL013W, strain DEP1, hits give low values
[10] = S. cerevisiae deletion strains, locus YNL153C, strain GIM3, hits give low values
[11] = S. cerevisiae deletion strains, locus YPL055C, strain LGE1, hits give low values

Measured: normalized growth

C[C@]12CCC3C(CC[C@H]4C[C@H](O)CC[C@]34C)C1CC[C@@H]2O (stereo not given in full)
inactive: [1] 1.01 | S. cerevisiae deletion strains, locus YCL029C, strain bik1, hits give low values 0.948 | S. cerevisiae deletion strains, locus YDL035C, strain GPR1, hits give low values 0.883 | S. cerevisiae deletion strains, locus YDL074C, strain BRE1, hits give low values 0.929 | [2] 0.938 | S. cerevisiae deletion strains, locus YDL185W, strain tfp1, hits give low values 0.978 | S. cerevisiae deletion strains, locus YDL192W, strain arf1, hits give low values 0.965 | S. cerevisiae deletion strains, locus YDR101C, strain arx1, hits give low values 0.991 | S. cerevisiae deletion strains, locus YDR318W, strain mcm21, hits give low values 0.948 | S. cerevisiae deletion strains, locus YDR388W, hits give low values 0.994 | S. cerevisiae deletion strains, locus YER110C, hits give low values 1.01 | S. cerevisiae deletion strains, locus YER155C, strain BEM2, hits give low values 1.01 | S. cerevisiae deletion strains, locus YER167W, strain BCK2, hits give low values 1.02 | S. cerevisiae deletion strains, locus YGL086W, strain mad1, hits give low values 0.951 | [3] 0.908 | S. cerevisiae deletion strains, locus YHR079C, strain IRE1 (second series), hits give low values 1.01 | S. cerevisiae deletion strains, locus YHR094C, strain hxt1, hits give low values 1 | S. cerevisiae deletion strains, locus YHR129C, strain ARP1, hits give low values 0.968 | S. cerevisiae deletion strains, locus YHR200W, strain rpn10, hits give low values 0.987 | S. cerevisiae deletion strains, locus YIL066C, strain RNR3, hits give low values 1 | S. cerevisiae deletion strains, locus YIL073C, strain SPO22, hits give low values 0.875 | S. cerevisiae deletion strains, locus YIL125W, strain kgd1, hits give low values 0.993 | S. cerevisiae deletion strains, locus YIR030C, strain dcg1, hits give low values 0.991 | S. cerevisiae deletion strains, locus YJL134W, strain LCB3, hits give low values 1.01 | S. cerevisiae deletion strains, locus YJL168C, strain set2, hits give low values 1 | S. cerevisiae deletion strains, locus YJL187C, strain SWE1 (second series), hits give low values 0.882 | [4] 0.981 | S. cerevisiae deletion strains, locus YKL068W, hits give low values 0.988 | S. cerevisiae deletion strains, locus YKL085W, strain MDH1 (second series), hits give low values 1.01 | S. cerevisiae deletion strains, locus YKL085W, strain MDH1, hits give low values 1.01 | [5] 1.02 | S. cerevisiae deletion strains, locus YLR058C, strain SHM2, hits give low values 0.944 | S. cerevisiae deletion strains, locus YLR102C, strain apc9, hits give low values 1 | S. cerevisiae deletion strains, locus YLR268W, strain sec22, hits give low values 0.974 | S. cerevisiae deletion strains, locus YLR342W, strain FKS1 (second series), hits give low values 0.814 | S. cerevisiae deletion strains, locus YLR371W, strain rom2, hits give low values 1.05 | S. cerevisiae deletion strains, locus YLR418C, strain cdc73, hits give low values 0.894 | S. cerevisiae deletion strains, locus YML016C, strain PPZ1, hits give low values 0.989 | S. cerevisiae deletion strains, locus YML032C, strain rad52, hits give low values 0.924 | S. cerevisiae deletion strains, locus YML124C, strain tub3, hits give low values 1.01 | S. cerevisiae deletion strains, locus YMR078C, strain ctf18, hits give low values 0.988 | S. cerevisiae deletion strains, locus YMR223W, strain ubp8, hits give low values 0.936 | [8] 0.798 | S. cerevisiae deletion strains, locus YNL067W, strain RPL9B, hits give low values 0.876 | S. cerevisiae deletion strains, locus YNL233W, strain BNI4, hits give low values 0.904 | S. cerevisiae deletion strains, locus YNL250W, strain rad50, hits give low values 0.912 | S. cerevisiae deletion strains, locus YNL271C, strain bni1, hits give low values 0.942 | S. cerevisiae deletion strains, locus YOL006C, strain TOP1, hits give low values 0.926 | S. cerevisiae deletion strains, locus YOL012C, strain htz1 1.56 | S. cerevisiae deletion strains, locus YOL147C, strain pex11, hits give low values 1.01 | S. cerevisiae deletion strains, locus YOR061W, strain CKA2, hits give low values 0.985 | S. cerevisiae deletion strains, locus YOR069W, strain VPS5, hits give low values 0.957 | S. cerevisiae deletion strains, locus YOR136W, strain idh2, hits give low values 0.984 | S. cerevisiae deletion strains, locus YOR144C, strain elg1, hits give low values 0.994 | S. cerevisiae deletion strains, locus YOR316C, strain cot1, hits give low values 0.992 | S. cerevisiae deletion strains, locus YPR119W, strain clb2, hits give low values 0.992 | S. cerevisiae deletion strains, locus YPR141C, strain kar3, hits give low values 1.02 | S. cerevisiae deletion strains, locus YPR167C, strain met16, hits give low values 0.956 | S. cerevisiae deletion strains, strain wtn01, hits give low values 0.961
active: S. cerevisiae deletion strains, locus YBR021W, strain FUR4, hits give low values 0.803 | S. cerevisiae deletion strains, locus YDR162C, strain NBP2, hits give low values 0.628 | S. cerevisiae deletion strains, locus YDR502C, strain sam2, hits give low values 0.899 | S. cerevisiae deletion strains, locus YGL078C, strain dbp3, hits give low values 0.844 | S. cerevisiae deletion strains, locus YGL248W, strain PDE1, hits give low values 0.882 | S. cerevisiae deletion strains, locus YGR135W, strain pre9, hits give low values 0.858 | S. cerevisiae deletion strains, locus YGR252W, strain gcn5, hits give low values 0.756 | S. cerevisiae deletion strains, locus YJL095W, strain BCK1, hits give low values 0.721 | S. cerevisiae deletion strains, locus YKL009W, strain mrt4, hits give low values 0.813 | S. cerevisiae deletion strains, locus YKR001C, strain vps1, hits give low values 0.83 | [6] 0.538 | [7] 0.421 | S. cerevisiae deletion strains, locus YLR330W, strain CHS5, hits give low values 0.891 | S. cerevisiae deletion strains, locus YNL298W, strain CLA4, hits give low values 0.893 | S. cerevisiae deletion strains, locus YNL307C, strain MCK1, hits give low values 0.885 | S. cerevisiae deletion strains, locus YNR052C, strain pop2, hits give low values 0.884 | S. cerevisiae deletion strains, locus YOR184W, strain ser1, hits give low values 0.82 | S. cerevisiae deletion strains, locus YPR163C, strain tif3, hits give low values 0.844

CC12CCC3C(CC[C@H]4CC5(CCC34C)OCCO5)C1CCC2O (stereo not given in full)
active: S. cerevisiae deletion strains, locus YCL061C, strain MRC1, hits give low values 0.87 | S. cerevisiae deletion strains, locus YJL187C, strain SWE1, hits give low values 0.92 | S. cerevisiae deletion strains, locus YJR043C, strain POL32, hits give low values 0.877 | [6] 0.74 | [7] 0.625 | [10] 0.905 | S. cerevisiae deletion strains, locus YNL322C, strain KRE1, hits give low values 1.08 [resistant]
inactive: [9] 0.988 | [1] 1.01 | [2] 0.976 | S. cerevisiae deletion strains, locus YDR150W, strain NUM1, hits give low values 0.912 | S. cerevisiae deletion strains, locus YEL061C, strain CIN8, hits give low values 0.999 | [3] 0.968 | S. cerevisiae deletion strains, locus YHR030C, strain SLT2, hits give low values 0.969 | S. cerevisiae deletion strains, locus YHR087W, strain rtc3, hits give low values 1.02 | [4] 1 | [5] 1.03 | S. cerevisiae deletion strains, locus YLR058C, strain SHM2 (second series), hits give low values 1.04 | S. cerevisiae deletion strains, locus YLR085C, strain ARP6, hits give low values 1.03 | S. cerevisiae deletion strains, locus YML094W, strain GIM5, hits give low values 0.98 | S. cerevisiae deletion strains, locus YMR219W, strain ESC1, hits give low values 1 | S. cerevisiae deletion strains, locus YMR263W, strain SAP30, hits give low values 0.992 | [8] 1.05 | S. cerevisiae deletion strains, locus YNL298W, strain CLA4 (second series), hits give low values 0.945 | S. cerevisiae deletion strains, locus YNR030W, strain Alg12, hits give low values 0.963 | [11] 0.98 | S. cerevisiae deletion strains, locus YPL241C, strain CIN2, hits give low values 0.962 | S. cerevisiae deletion strains, locus YPR135W, strain CTF4, hits give low values 0.832 | S. cerevisiae strains, strain wild type, hits give low values 1.02

CC(=O)[C@H]1CCC2C3CC[C@H]4C[C@H](O)CC[C@]4(C)C3CC[C@@]21C (stereo not given in full)
inactive: [9] 1.01 | S. cerevisiae deletion strains, locus YAL040C, strain CLN3, hits give low values 0.979 | S. cerevisiae deletion strains, locus YCL061C, strain MRC1 (second series), hits give low values 1 | S. cerevisiae deletion strains, locus YDR363W, strain ESC2, hits give low values 1.04 | S. cerevisiae deletion strains, locus YER002W, strain NOP16, hits give low values 1 | [3] 1.01 | [8] 0.935 | S. cerevisiae deletion strains, locus YNL128W, strain TEP1, hits give low values 1.01 | [10] 0.944 | S. cerevisiae deletion strains, locus YNL175C, strain NOP13, hits give low values 0.993 | S. cerevisiae deletion strains, locus YNL197C, strain WHI3, hits give low values 1.01 | S. cerevisiae deletion strains, locus YNL224C, strain SQS1, hits give low values 1 | S. cerevisiae deletion strains, locus YOR083W, strain WHI5 (second series), hits give low values 1 | [11] 0.98
